Source: the supplement of paper PMC12494721
Structures can show the parent of a compound that is named as a salt.

What was measured:
Conditions in all cases: 20 µM; incubation time: 27 h, anaerobic, 37 °C;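 for the amine columns active = adjusted P below 0.05 in both replicates with a change the same way and a mean fold change under 0.8 or over 1.25; inactive = the rest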
[1] = tested on: Clostridium sporogenes DSM 1664; assay: growth (OD595) fold change vs plate DMSO controls (fold change (ratio)); higher = more growth
Summary of the method: (§1)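 Shaken 96-well cultures in mGAM, grown anaerobically for 27 h at 37 °C, were read at 595 nm. OD came from blank-subtracted readings, corrected for background with 20 µM compound solutions in water and scaled by a calibration factor of 5. Growth is the fold change versus the plate's median DMSO control. Values average 2 biological replicates, and any fold change above 1.5 is NA.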

Escherichia coli IAI1 [2] = assay: as above
Summary of the method: as §1

[3] = tested on: Klebsiella aerogenes DSM 30053; assay: as above
Summary of the method: as §1

[4] = tested on: Ruminococcus gnavus DSM 108212; assay: as above
Summary of the method: as §1

[5] = tested on: Klebsiella aerogenes DSM 30053; assay: fold change of Histamine concentration vs plate DMSO controls (fold change (ratio)); higher = more amine produced, active = hit call of the paper (significant change in both replicates, either direction)
Summary of the method: (§2)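 In 80 µL wells, cultures of four gut bacterial strains in mGAM started at OD 0.1 before a 1:1 dilution and grew anaerobically at 37 °C for 27 h. Compounds were added to 20 µM final, except sweeteners at 50 µM final. After extraction of whole cultures with cold acetonitrile/methanol plus 0.1% formic acid and centrifugation, amines were measured by LC–triple-quadrupole MS in dynamic MRM mode against external calibration curves, with within-batch drift correction. Values give fold change over DMSO controls on the same plate, averaged across 2 biological replicates.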

[6] = tested on: Clostridium sporogenes DSM 1664; assay: fold change of Tryptamine concentration vs plate DMSO controls (fold change (ratio)); higher = more amine produced, active = hit call of the paper (significant change in both replicates, either direction)
Summary of the method: as §2

[7] = tested on: Ruminococcus gnavus DSM 108212; assay: as above
Summary of the method: as §2

Escherichia coli IAI1 [8] = assay: fold change of Putrescine concentration vs plate DMSO controls (fold change (ratio)); higher = more amine produced, active = hit call of the paper (significant change in both replicates, either direction)
Summary of the method: as §2

[9] = tested on: Klebsiella aerogenes DSM 30053; assay: as above
Summary of the method: as §2

Escherichia coli IAI1 [10] = assay: fold change of Cadaverine concentration vs plate DMSO controls (fold change (ratio)); higher = more amine produced, active = hit call of the paper (significant change in both replicates, either direction)
Summary of the method: as §2

[11] = tested on: Klebsiella aerogenes DSM 30053; assay: as above
Summary of the method: as §2

[12] = tested on: Ruminococcus gnavus DSM 108212; assay: fold change of 2-Phenylethylamine concentration vs plate DMSO controls (fold change (ratio)); higher = more amine produced, active = hit call of the paper (significant change in both replicates, either direction)
Summary of the method: as §2

SMILES | growth [1] | growth (Escherichia coli IAI1 [2]) | growth [3] | growth [4] | fold change of Histamine concentration [5] | fold change of Tryptamine concentration [6] | fold change of Tryptamine concentration [7] | fold change of Putrescine concentration (Escherichia coli IAI1 [8]) | fold change of Putrescine concentration [9] | fold change of Cadaverine concentration (Escherichia coli IAI1 [10]) | fold change of Cadaverine concentration [11] | fold change of 2-Phenylethylamine concentration [12]
C[N+]12CCC(CC1)C(OC(=O)C(O)(c1ccccc1)c1ccccc1)C2 (configuration not stated) [Clidinium bromide] | 1.02 | 1.04 | 1.07 | 1 | 0.975 (inactive) | 0.952 (inactive) | 1.03 (inactive) | 0.957 (inactive) | 0.981 (inactive) | 1 (inactive) | 1 (inactive) | 1.02 (inactive)
Oc1ccc2c3c1O[C@H]1[C@@H](O)CC[C@@]4(O)[C@@H](C2)N(CC2CCC2)CC[C@]314 [Nalbuphine hydrochloride] | 0.891 | 0.895 | 0.923 | 1.08 | 1 (inactive) | 1 (inactive) | 0.957 (inactive) | 1.04 (inactive) | 1.01 (inactive) | 1.01 (inactive) | 1.01 (inactive) | 0.922 (inactive)
CN1[C@@H]2C[C@@H](OC(=O)[C@H](CO)c3ccccc3)C[C@H]1[C@@H]1O[C@@H]12 [Scopolamine hydrochloride] | 1.07 | 1.01 | 1.03 | 1.08 | 0.953 (inactive) | 1.2 (inactive) | 1.08 (inactive) | 1.17 (inactive) | 0.965 (inactive) | 0.948 (inactive) | 1.02 (inactive) | 1.12 (inactive)
O=C(O)C(F)(F)C(F)(F)C(F)(F)C(F)(F)C(F)(F)C(F)(F)C(F)(F)F [PFOA (Perfluorooctanoic acid)] | 0.946 | 1.02 | 0.999 | 0.985 | 1.02 (inactive) | 0.979 (inactive) | 0.94 (inactive) | 1.03 (inactive) | 1 (inactive) | 1.02 (inactive) | 0.992 (inactive) | 0.878 (inactive)
COC(=O)NC(=S)Nc1ccccc1NC(=S)NC(=O)OC | 1.11 | 1.02 | 0.97 | 0.994 | 0.974 (inactive) | 1.02 (inactive) | 0.971 (inactive) | 0.954 (inactive) | 0.972 (inactive) | 0.974 (inactive) | 1.01 (inactive) | 0.936 (inactive)
CCCCC(C#N)(Cn1cncn1)c1ccc(Cl)cc1 (configuration not stated) | 1.07 | 1.07 | 1.01 | 1.14 | 0.939 (inactive) | 1.2 (inactive) | 1.07 (inactive) | 0.908 (inactive) | 0.815 (inactive) | 0.907 (inactive) | 1.16 (inactive) | 1.14 (inactive)
CC[N+]1(C)CCCC(OC(=O)C(O)(c2ccccc2)c2ccccc2)C1 (configuration not stated) [Pipenzolate bromide] | 0.938 | 0.997 | 0.994 | 1.05 | 0.982 (inactive) | 0.957 (inactive) | 0.956 (inactive) | 1.06 (inactive) | 1 (inactive) | 0.988 (inactive) | 1.01 (inactive) | 0.926 (inactive)
CCOc1cc(Oc2ccc(C(F)(F)F)cc2Cl)ccc1[N+](=O)[O-] | 1.13 | 0.996 | 1 | 0.995 | 0.981 (inactive) | 1.06 (inactive) | 1.04 (inactive) | 0.953 (inactive) | 0.943 (inactive) | 0.933 (inactive) | 1.08 (inactive) | 1.05 (inactive)
CSc1nc(NC(C)C)nc(NC(C)C)n1 | 0.932 | 1.01 | 1.02 | 0.973 | 0.971 (inactive) | 0.943 (inactive) | 0.955 (inactive) | 0.946 (inactive) | 1.04 (inactive) | 1.01 (inactive) | 1.03 (inactive) | 1 (inactive)
O=c1c2ccccc2[se]n1-c1ccccc1 [Ebselen] | 1.02 | 1.12 | 1.14 | 1.14 | 0.916 (inactive) | 0.823 (inactive) | 0.801 (inactive) | 1.02 (inactive) | 0.959 (inactive) | 0.953 (inactive) | 0.984 (inactive) | 0.851 (inactive)
CCN(CC)C(C)C(=O)c1ccccc1 (configuration not stated) [Amfepramone hydrochloride] | 1.04 | 1.05 | 1.02 | 1.06 | 0.955 (inactive) | 1.03 (inactive) | 1.06 (inactive) | 1.06 (inactive) | 0.982 (inactive) | 0.938 (inactive) | 1.01 (inactive) | 1.06 (inactive)
CNC(=O)Oc1cccc2ccccc12 | 1.12 | 0.98 | 1 | 0.969 | 0.989 (inactive) | 0.933 (inactive) | 0.989 (inactive) | 1.06 (inactive) | 1.01 (inactive) | 0.965 (inactive) | 1.01 (inactive) | 0.97 (inactive)
C=C(C)[C@@H]1[C@H]2OC(=O)[C@@H]1[C@]1(O)C[C@H]3O[C@]34C(=O)O[C@H]2[C@]14C [Picrotoxinin] | 1 | 0.983 | 1.04 | 1.15 | 0.896 (inactive) | 1.01 (inactive) | 1.02 (inactive) | 0.898 (inactive) | 0.932 (inactive) | 0.998 (inactive) | 0.987 (inactive) | 1.03 (inactive)
C[N+]1(C)CCCCC1 | 1 | 1.08 | 1.02 | 1.04 | 1.01 (inactive) | 0.957 (inactive) | 1.03 (inactive) | 1 (inactive) | 1.01 (inactive) | 0.995 (inactive) | 1.02 (inactive) | 1.05 (inactive)
C[C@]12CC[C@@H]3c4ccc(OC(=O)N(CCCl)CCCl)cc4CC[C@H]3[C@@H]1CC[C@@H]2O [Estramustine] | 0.804 | 0.998 | 0.983 | 1.24 | 0.899 (inactive) | 0.616 (active) | 0.949 (inactive) | 1.01 (inactive) | 1.01 (inactive) | 1.05 (inactive) | 1.04 (inactive) | 0.928 (inactive)
CSc1nnc(C(C)(C)C)c(=O)n1N | 0.994 | 1.01 | 1 | 0.945 | 0.976 (inactive) | 0.982 (inactive) | 1.07 (inactive) | 0.945 (inactive) | 0.978 (inactive) | 0.959 (inactive) | 1.04 (inactive) | 1.13 (inactive)
Cc1nc(N(C)C)nc(OC(=O)N(C)C)c1C | 1.02 | 1 | 0.963 | 1.06 | 1.01 (inactive) | 1.12 (inactive) | 0.985 (inactive) | 0.905 (inactive) | 1 (inactive) | 1.02 (inactive) | 1 (inactive) | 0.945 (inactive)
Cc1cc(C(C#N)c2ccc(Cl)cc2)c(Cl)cc1NC(=O)c1cc(I)cc(I)c1O (configuration not stated) | 0 | 0.947 | 1 | 0.156 | 1.07 (inactive) | 0.0183 (active) | 0.104 (active) | 1.07 (inactive) | 1.03 (inactive) | 1.29 (active) | 1.01 (inactive) | 0.11 (active)
C#C[C@]1(O)CC[C@H]2[C@@H]3CCC4=CC(=O)CCC4=C3C=C[C@@]21CC [Gestrinone] | 1.02 | 0.985 | 0.996 | 1.04 | 0.947 (inactive) | 1.03 (inactive) | 1.16 (inactive) | 0.88 (inactive) | 0.96 (inactive) | 0.913 (inactive) | 1.03 (inactive) | 1.18 (inactive)
Cc1cc(C)c(C2=C(OC(=O)CC(C)(C)C)C3(CCCC3)OC2=O)c(C)c1 | 0.884 | 1.02 | 1.01 | 0.937 | 1 (inactive) | 0.972 (inactive) | 1.01 (inactive) | 1.01 (inactive) | 1.02 (inactive) | 0.983 (inactive) | 0.999 (inactive) | 1.01 (inactive)
Cc1cccc2sc3nncn3c12 | 0.977 | 1 | 0.981 | 1 | 0.973 (inactive) | 0.982 (inactive) | 0.98 (inactive) | 0.99 (inactive) | 0.997 (inactive) | 1.03 (inactive) | 0.995 (inactive) | 0.992 (inactive)
COc1ccc(Cc2nccc3cc(OC)c(OC)cc23)cc1OC [Papaverine hydrochloride] | 1.17 | 1.02 | 1.08 | 0.848 | 0.961 (inactive) | 1 (inactive) | 0.99 (inactive) | 0.964 (inactive) | 0.992 (inactive) | 1.22 (inactive) | 1.02 (inactive) | 1.06 (inactive)
CC(=O)O[C@H]1CC[C@@]2(C)C(=CC[C@@H]3[C@@H]2CC[C@]2(C)C(=O)CC[C@@H]32)C1 [Dehydroisoandosterone 3-acetate] | 0.905 | 1.04 | 0.994 | 1.08 | 1.02 (inactive) | 0.937 (inactive) | 1.04 (inactive) | 1.08 (inactive) | 1.04 (inactive) | 1.01 (inactive) | 1.01 (inactive) | 1.04 (inactive)
O=P(Oc1ccccc1)(Oc1ccccc1)Oc1ccccc1 [Triphenyl PO4] | 0.98 | 1.03 | 1.02 | 1.04 | 0.998 (inactive) | 1.16 (inactive) | 0.971 (inactive) | 1.01 (inactive) | 0.842 (inactive) | 0.993 (inactive) | 1.14 (inactive) | 0.995 (inactive)
CCOc1ccc(C(C)(C)COCc2cccc(Oc3ccccc3)c2)cc1 | 1.14 | 1.03 | 1.01 | 1.13 | 0.97 (inactive) | 1.03 (inactive) | 1.05 (inactive) | 1.01 (inactive) | 0.984 (inactive) | 0.969 (inactive) | 1.05 (inactive) | 1.05 (inactive)
CCCN(CCC)C(=O)SCc1ccccc1 | 1.02 | 1 | 1.03 | 0.973 | 1.04 (inactive) | 1.02 (inactive) | 0.923 (inactive) | 1.02 (inactive) | 1.01 (inactive) | 0.995 (inactive) | 0.993 (inactive) | 0.897 (inactive)
